High-throughput results (PubChem)
VACV mCherry inh: inhibitors of vaccinia virus infection (mCherry reporter signal); hit rate 0.63% among 310,000; AID 720579; Potency, µM (highest dose often 36.5 µM), most hits filed as inhibitors; Vaccinia virus mCherry reporter infection, fluorescence; calls by dose curve; tested in A549 cells; also: nearly all actives have a fitted effect of over 35% in size
HCMV inh: blocks human cytomegalovirus replication; HFF cells, HCMV-luciferase reporter, 72 h; stronger effect = lower value; activity change, negative = inhibition, % at 57.5 µM; hit rate 4.5% among 410,000; in the data active = activity change below about -60%; inconclusive = no clear call, values can overlap the other calls; inactive = above about -39%
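Compounds were evaluated in HFFs infected with an HCMV luciferase reporter virus (MOI 1 PFU/cell). Luciferase in lysates collected 72 h post infection served as the replication measure.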
FMDV inh: antivirals against foot and mouth disease virus; AID 1159524; hit rate 1.2% among 410,000; FMDV antiviral cell-based qHTS; Potency, µM (titrated, usually from 57.9 µM), most hits filed as inhibitors; calls by dose curve; tested in HEK293T cells; also: read-out not given here; nearly all actives have a fitted effect of over 45% in size
HCV inhibitor: blocks hepatitis C virus | Huh7.5.1 HCVcc-Cre infection, luciferase reporter, 44 h | Potency, µM (series often up to 41.8 µM), most hits filed as inhibitors | hit rate 3.4% among 340,000 | AID 651820; active = well fitted inhibition curve with a large enough effect; inconclusive = small, poorly fitted or top-dose-only effect, or another doubt; inactive = no such curve, though single readings can be large or run the other way
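Cells seeded at 1,000/well and cultured 4 h, then compounds added followed by HCVcc-Cre virus (~0.5 moi). After 44 h further culture, luciferase substrate was added, plates held 15 min at room temperature, and luminescence read for 15 sec.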
VACV Venus inh: vaccinia inhibition (Venus reporter). Vaccinia virus Venus reporter expression, fluorescence. Potency, µM (series often up to 36.5 µM), actives largely listed as inhibitors. hit rate 0.46% among 330,000. AID 720580; calls by dose curve; tested in A549 cells; also: nearly all actives have a fitted effect of over 30% in size
Of the large screens only hits and unclear results are named; the others gave an inactive call. The list is not random: actives were taken first. Their share in the collection is about 7.3%.

CCCSc1ncc(Cl)c(C(=O)Nc2sc3c(c2C(=O)NCC)CCCC3)n1	VACV Venus inh inconclusive (no result: HCV inhibitor)
COC(=O)c1cccc(NC(=O)c2cc3sccc3n2C)c1	HCV inhibitor 14µM
COCCN(C(=O)c1csnn1)C(C(=O)NC1CCCCC1)c1ccc(Cl)cc1 (stereo unspecified)	HCMV inh -99.2
CCN(CC)S(=O)(=O)c1ccc(C(=O)N2CC(=O)Nc3ccc(F)cc3C2c2ccccc2)cc1 (stereo unspecified)	none (no result: HCV inhibitor)
CCCCc1c(Cc2cccc(F)c2)ncn1CCc1ccccc1OC	HCMV inh -66, FMDV inh 32µM (no result: HCV inhibitor)
Cc1ccc(-c2c3c(nc4sc(C(N)=O)c(N)c24)CCC3)cc1	HCMV inh -86.8, HCV inhibitor inconclusive (no result: VACV mCherry inh)
CC(C)c1cnc2c(c1SCC(=O)c1ccccc1)c(=O)n(C)c(=O)n2C	none (no result: HCV inhibitor)
Cc1ccc(-c2nnc(Nc3ccc(O)cc3)c3ccccc23)cc1S(=O)(=O)N1CCCCC1	VACV mCherry inh inconclusive, HCMV inh -90, VACV Venus inh inconclusive (no result: HCV inhibitor)
Cc1ccc(S(=O)(=O)Cc2ccc(C(=O)N3CCN(c4cccc(Cl)c4)CC3)o2)cc1	VACV mCherry inh inconclusive, HCMV inh inconclusive (no result: HCV inhibitor)
CN(C)S(=O)(=O)c1cccc(NC(=O)CSc2nc3c(cc2C#N)C(=O)CC(C)(C)C3)c1	VACV mCherry inh inconclusive, HCMV inh -80, FMDV inh 20µM, HCV inhibitor 5µM, VACV Venus inh inconclusive
Cc1nn(-c2ccccc2)c(Cl)c1C(=O)N1CCN(c2ncnc3c2cnn3-c2ccccc2)CC1	HCMV inh -105.4, FMDV inh 6.31µM, HCV inhibitor 2.24µM, VACV Venus inh inconclusive (no result: VACV mCherry inh)
COc1ccc(NS(=O)(=O)c2ccc3[nH]c4c(c3c2)CCCCC4)cc1	none (no result: HCV inhibitor)
O=C(Nc1ccccc1)c1nc[nH]c1C(=O)O	none (no result: HCV inhibitor)
CN1CCc2nc(SCc3ccc(Cl)cc3)c(C#N)c(-c3cccs3)c2C1	HCMV inh -108.8, HCV inhibitor inconclusive
COc1ccc(-n2c(C)cc(C(=O)CCl)c2C)cc1	HCMV inh -90, FMDV inh 28µM, HCV inhibitor inconclusive (no result: VACV mCherry inh, VACV Venus inh)
CCOC(=O)c1c(NC(=O)C2=C(C)NC(=S)NC2c2ccc(F)cc2)sc(C)c1C (stereo unspecified)	HCV inhibitor 8.9µM (no result: VACV mCherry inh, VACV Venus inh)
CCOC(=O)Cc1ccc(NC(=O)N2CC(C)Oc3ccc(Cl)cc32)cc1 (stereo unspecified)	none (no result: HCV inhibitor)
Cc1cccc(C(=O)N2CCc3cc(CNC(=O)c4ccnn4C)ccc32)c1	FMDV inh 20µM (no result: HCV inhibitor)
O=c1oc2ccccc2c2c1cnc1ccccc12	none
Cc1cccc(C)c1NC(=O)CSc1ncc2c(n1)-c1ccc(Cl)cc1N(Cc1ccccc1)S2(=O)=O	HCMV inh -99 (no result: HCV inhibitor)
Cc1ccc(-c2nc3sc(CCNC(=O)c4ccc(F)c(F)c4)c(C)n3n2)cc1	none (no result: HCV inhibitor)
Nc1ncnc(NC2CCS(=O)(=O)C2)c1[N+](=O)[O-] (stereo unspecified)	none
CCc1nnc(NC(=O)CSc2nc3c([nH]c4ccccc43)c(=O)n2-c2ccc(Cl)cc2)s1	none (no result: HCV inhibitor)
O=C(COc1ccc(C(=O)c2ccc(F)cc2)cc1)NCc1ccc(F)cc1	VACV mCherry inh inconclusive, HCMV inh -77.7
CCN(CC)c1ccc(/C=N\NC(=O)c2cccc3cc[nH]c23)cc1	HCMV inh -63.3, HCV inhibitor inconclusive, VACV Venus inh inconclusive
CC(C)N(C(=O)CCl)c1ccccc1	FMDV inh inconclusive, HCV inhibitor 10µM, VACV Venus inh inconclusive
Cc1cc2c(c(=O)o1)[C@@]1(C(=O)N(C)c3ccc([N+](=O)[O-])cc31)C1=C(CCCC1=O)O2	none (no result: VACV mCherry inh, FMDV inh, HCV inhibitor, VACV Venus inh)
Cc1c(O)nc(SCC(=O)Nc2cccc(C(F)(F)F)c2)n(-c2ccccc2)c1=O	HCMV inh -104
CNC(=O)c1ccc2nc(-c3ccco3)c(-c3ccco3)nc2c1	none (no result: HCMV inh, FMDV inh, HCV inhibitor)
Cc1ccc2cccc(OCc3cccc([N+](=O)[O-])c3)c2n1	VACV mCherry inh inconclusive, HCV inhibitor inconclusive
CC(C)c1ccc(/C=N/n2c(-c3ccccc3)n[nH]c2=S)cc1	HCMV inh -66 (no result: VACV mCherry inh, VACV Venus inh)
CN1CCN(c2ccnc(-c3ccoc3)n2)CC1	none (no result: VACV mCherry inh, HCMV inh, HCV inhibitor, VACV Venus inh)
COc1cc2c(cc1NC(=O)CSc1ccccc1)oc1ccccc12	HCMV inh inconclusive, HCV inhibitor inconclusive (no result: VACV mCherry inh, VACV Venus inh)
Cc1cccc(CN2C(=O)[C@@H]3Cc4c([nH]c5ccccc45)C(C)(C)N3C2=O)c1	FMDV inh inconclusive (no result: VACV mCherry inh, HCV inhibitor, VACV Venus inh)
O=C(NCCN1Cc2ccccc2OC(c2ccccc2F)C1)c1cncs1 (stereo unspecified)	none (no result: HCMV inh, HCV inhibitor)
COc1ccc(S(=O)(=O)N2CCc3ccccc32)cc1C(=O)O	none (no result: VACV mCherry inh, VACV Venus inh)
CCC(=O)N1CCCc2cc(S(=O)(=O)N3CCCc4ccccc43)ccc21	FMDV inh inconclusive, HCV inhibitor 10µM, VACV Venus inh inconclusive
COc1ccc(Cl)cc1NC(=O)C(C)n1nnc2sc3c(c2c1=O)CCCC3 (stereo unspecified)	none (no result: HCV inhibitor)
Cc1ccc2cc(C)c(NCCO)nc2c1	HCMV inh -60.3, VACV Venus inh inconclusive (no result: VACV mCherry inh)
CCN1CCc2nc(N)sc2C1	HCMV inh inconclusive
Cc1ccc(C(NC(=O)NCCCN2CCOCC2)=C(Cl)Cl)cc1F	HCMV inh inconclusive, FMDV inh inconclusive, HCV inhibitor inconclusive
COc1ccc(-n2cc(C(=O)c3cc4ccccc4oc3=O)c(C(C)=O)n2)cc1	HCMV inh -67.2 (no result: VACV mCherry inh, VACV Venus inh)
Cc1ccc2nc(N(CCCN(C)C)C(=O)c3ccc(S(=O)(=O)N4CCOCC4)cc3)sc2c1	none (no result: VACV mCherry inh, VACV Venus inh)
Cc1ccc2c(C)nc(Nc3nc(CSc4nnnn4-c4ccccc4)cc(=O)[nH]3)nc2c1	VACV mCherry inh inconclusive, HCMV inh -101, HCV inhibitor 11µM, VACV Venus inh inconclusive
COc1ccccc1C(CC(=O)c1ccccc1)C(=O)c1ccccc1 (stereo unspecified)	none (no result: HCV inhibitor)
O=C(NC1CCCC1)c1cnn2c1NC(=C1CC1)C=C2C(F)F	none (no result: HCMV inh, FMDV inh, HCV inhibitor)
CN(Cc1cccnc1)C(=O)c1cc(COc2ccc3c(c2)CCCC3)on1	HCMV inh -65.1 (no result: HCV inhibitor)
COc1cc(OC)cc(-c2nnc(NC(=O)CCS(=O)(=O)c3ccc(C)cc3)o2)c1	VACV mCherry inh 7.9µM, VACV Venus inh inconclusive
Cc1ccc(Cl)cc1N1CCN(C(=O)c2ccc3c(c2)CCN3S(C)(=O)=O)CC1	HCMV inh -66 (no result: VACV mCherry inh, FMDV inh, HCV inhibitor, VACV Venus inh)
COc1ccc2[nH]c3nc(SC(C)C)nnc3c2c1	FMDV inh 12.6µM
COc1cc2c(CCNC(C)=O)c[nH]c2cc1Cl	HCMV inh -91.7
CCCOCCOC(=O)c1[nH]c2c(c1C)C(=O)CC(c1cc(OC)ccc1OC)C2 (stereo unspecified)	VACV mCherry inh inconclusive, HCMV inh -80.4, FMDV inh inconclusive, HCV inhibitor inconclusive
O=S(=O)(c1ccc(Cl)cc1)N1CCN(c2nc(Nc3cc(Cl)ccc3O)nc3ccccc23)CC1	none (no result: HCMV inh, FMDV inh, HCV inhibitor)
COc1ccc(Br)c2c1-c1nc(NC(=O)c3ccc(F)cc3)sc1C2	none (no result: HCV inhibitor)
O=C(NCc1ccco1)c1cc2ccccc2c(=O)o1	none
NC(=O)CC(NC(=O)Cc1cccc2ccccc12)c1ccc(NC2CCCC2)c([N+](=O)[O-])c1 (stereo unspecified)	none
COc1cc(C2CC(=O)Nc3cc4c(cc32)OCCO4)cc(OC)c1O (stereo unspecified)	none (no result: HCV inhibitor)
C[C@@H](NC(=O)c1[nH]cnc1C(=O)Nc1ccc(Cl)cc1)c1ccccc1	VACV mCherry inh inconclusive, HCMV inh -70, HCV inhibitor inconclusive, VACV Venus inh inconclusive
COc1ccc(Cl)cc1NC(=O)Cn1c(=O)n(CCCC(=O)NCCc2ccc(OC)c(OC)c2)c(=O)c2ccccc21	HCMV inh -80.1 (no result: HCV inhibitor)
O=C1N(Cc2cccc(Cl)c2)C[C@@H]2C[C@@H](c3cccn3-c3cccnc3)N3CCC[C@@]123	HCMV inh -86.0, FMDV inh inconclusive, HCV inhibitor 10µM
